This is an account of results in ChEMBL document CHEMBL3433997, “St. Jude Leishmania screening dataset” (2016).

What is called inhibition is the relative decrease from the control value, in per cent.

What all share (type): functional
For assay [1], the target named is Solute carrier family 2, facilitated glucose transporter member 1 (Homo sapiens) (UniProt P11166). As to the kind of experiment: ST_JUDE_LEISH: Cytotoxicity at 2uM final concentration against transgenic Leishmania Mexicana promastigotes LmGLUT1 that are glucose transport deficient and complemented with the human glucose transporter GLUT1. Activity is measured by DNA content using SYBR green in vitro.

For assay [2], the target named is Hexose transporter 1 (Plasmodium falciparum) (UniProt O97467). As to the kind of experiment: ST_JUDE_LEISH: Cytotoxicity at 2uM final concentration against transgenic Leishmania Mexicana promastigotes LmPfHT that are glucose transport deficient and complemented with the Plasmodium falciparum hexose transporter. Activity is measured by DNA content using SYBR green in vitro.

In assay [3] the target is Glucose transporter (Leishmania mexicana) (UniProt O61059). Nature of the assay: ST_JUDE_LEISH: Cytotoxicity at 2uM final concentration against transgenic Leishmania Mexicana promastigotes LmGT2 that are glucose transport deficient and complemented with the L. Mexicana glucose transporter 2. Activity is measured by DNA content using SYBR green in vitro.

Sequence of Solute carrier family 2, facilitated glucose transporter member 1 (Homo sapiens) (P11166 whole entry): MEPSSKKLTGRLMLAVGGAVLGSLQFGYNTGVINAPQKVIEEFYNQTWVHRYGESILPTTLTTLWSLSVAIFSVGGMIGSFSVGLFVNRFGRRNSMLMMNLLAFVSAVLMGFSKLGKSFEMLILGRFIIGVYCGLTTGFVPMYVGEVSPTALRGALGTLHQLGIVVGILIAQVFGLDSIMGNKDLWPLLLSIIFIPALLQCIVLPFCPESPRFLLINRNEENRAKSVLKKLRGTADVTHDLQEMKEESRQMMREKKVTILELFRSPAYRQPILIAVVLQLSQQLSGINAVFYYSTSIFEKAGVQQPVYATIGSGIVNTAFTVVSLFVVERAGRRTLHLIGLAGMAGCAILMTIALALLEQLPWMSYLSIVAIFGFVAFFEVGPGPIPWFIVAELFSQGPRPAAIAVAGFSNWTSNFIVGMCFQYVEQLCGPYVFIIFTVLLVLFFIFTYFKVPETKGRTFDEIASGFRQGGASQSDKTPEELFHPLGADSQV

For `NC(Cc1cccc(I)c1)C(=O)NCC1CCCO1` (stereo not drawn), the inhibition in assay [1] is 1.94%; in assay [2], 0.37%; in assay [3] it was 0.96%.

Regarding `c1ccc(CNCc2ccc(-c3cccc(-c4nc5ccccc5[nH]4)c3)cc2)cc1`, the values for the inhibition in assay [1], in assay [2] and in assay [3] were -1.6%, -1.2% and -1.62%, respectively.

For `NC1=NC(CCc2ccccc2)N(c2ccc(Cl)cc2)C(N)=N1` (stereo not drawn), the results for the inhibition in assay [1], in assay [2] and in assay [3] were 7.41%, 1.15% and 1.06%, respectively.

On to `O=C(Nc1cccnc1)c1cc(C(=O)Nc2cccnc2)cc([N+](=O)[O-])c1`, for which the inhibition in assay [1] was found to be 0.86%; in assay [2], 3.44%; in assay [3] it was 0.83%.

On to `CC(=O)c1ccc(Nc2c(C(N)=O)cnc3cc(-c4c(C)noc4C)ccc23)cc1`, for which the inhibition in assay [1] turned out to be 8.14%; in assay [2], 6.39%; in assay [3], 5.76%.

Regarding `Cc1cc(N2CC=CCC2)nc(NC(=N)Nc2ccc(Cl)cc2)n1`, the values for the inhibition in assay [1], in assay [2] and in assay [3] were 6.87%, 7.74% and 6.89%, respectively.

Turning to `CC(NCCc1cccc(Cl)c1)C(O)c1ccc(OCCCCCCOc2ccc(C(O)C(C)NCCc3cccc(Cl)c3)cc2)cc1` (stereo not drawn), the inhibition in assay [1] was 38.2%; in assay [2] it was 69.9%; in assay [3], 24.4%.

In the case of `Cc1cccc(C=NN=c2cc(C)[nH]c3ccc(F)cc23)n1`, the inhibition in assay [1] was determined as 6.63%; in assay [2], 6.71%; in assay [3], 4.02%.

As for `Cc1ccc2ccccc2c1CCCON1C(=N)N=C(N)NC1(C)C`, the inhibition in assay [1] stood at 4.76%; in assay [2], 3.93%; in assay [3], 2.74%.

Regarding `Cc1cccc(C)c1/N=C1\NC(=S)N(c2cccc(Cl)c2)C12CCC(C(C)(C)C)CC2` (stereo not drawn), the figures for the inhibition in assay [1], in assay [2] and in assay [3] were -2.68%, -1.2% and 0.24%, respectively.

On to `N#Cc1ccc(N/C(=N\c2ccccc2Br)N(C2CCCCC2)C2CCCCC2)c(O)c1`, for which the inhibition was 6.11% in assay [1], 4.65% in assay [2] and 5.56% in assay [3].

As to `CCOC(=O)c1ccc(NC(=O)Nc2ccc(Cn3ncc(N4CCCNCC4)c(Cl)c3=O)cc2)cc1`, the inhibition is 8.8% in assay [1], 12.6% in assay [2] and 7.11% in assay [3].

Regarding `Nc1nc2c(c(=O)[nH]1)CN(S(=O)(=O)c1ccc(C(=O)N[C@@H](CCC(=O)O)C(=O)O)cc1)CC2`, the inhibition in assay [1] is -3.01%; in assay [2], -2.13%; in assay [3], -1.12%.

As for `CC1CN(c2ccc3[nH]cc(Sc4ccc(-c5cccs5)cc4)c3c2)CC(C)N1` (stereo not drawn), the inhibition is -0.79% in assay [1], -1.78% in assay [2] and -1.36% in assay [3].

With `O=[N+]([O-])c1ccc2nccnc2c1`, the inhibition in assay [1] is 6.19%; in assay [2], 5.71%; in assay [3], 6.9%.

`COc1ccc(C(=O)Nc2cc(Cl)c3c(c2)C2CCCN2CC3)cc1C(F)(F)F` (stereo not drawn): the inhibition in assay [1] is 3.22%; in assay [2] it was 2.02%; in assay [3], -1.06%.

With `CCOC(=O)[C@H](Cc1cc([N+](=O)[O-])c(Oc2ccc(OC)c(Cc3ccc(OC)c(C(C)C)c3)c2)c([N+](=O)[O-])c1)NC(=O)C(F)(F)F`, the inhibition in assay [1] stood at 10.8%; in assay [2], 9.19%; in assay [3], 12.6%.

Turning to `Cc1ccc(O)c(C(=O)c2cc(C(=O)Nc3ccccc3C)c(=O)n(-c3ccccc3C)c2)c1`, the results for the inhibition in assay [1], in assay [2] and in assay [3] were 4.62%, 3.71% and 1.81%, respectively.

Consider `O=c1cc(NCCCNCc2ccc(Cl)c(Cl)c2)[nH]c2cc(Cl)ccc12`, for which the inhibition in assay [1] is 2.05%; in assay [2] it was 3.29%; in assay [3], 2.73%.

As to `COc1ccc(-c2cc(NCc3ccc(-n4ccnc4)cc3)nc(Nc3ccccc3)n2)cc1`, the inhibition in assay [1] came to 2.37%; in assay [2] it was 0.85%; in assay [3], 1.83%.

For `Fc1ccc(NC(=S)NCCc2ccccc2)cc1`, the inhibition in assay [1] is 0.73%; in assay [2], -2.25%; in assay [3], 0.04%.

Turning to `Oc1ccc(CCNc2nc(NCCCOc3ccccc3-c3cccc(C(F)(F)F)c3)nc(N3CCNCC3)n2)cc1`, the figures for the inhibition in assay [1], in assay [2] and in assay [3] were 4.36%, 4.82% and 5.07%, respectively.

As for `N#Cc1ccc(N2CCN(Cc3cccc(-c4ccc(-c5nc6ccccc6[nH]5)cc4)c3)CC2)nc1`, the inhibition in assay [1] was 6.09%; in assay [2], 3.68%; in assay [3], -0.67%.

With `Cc1cccc(OCCCCON2C(=N)N=C(N)NC2(C)C)c1C`, the inhibition in assay [1] was 0.1%; in assay [2], 0.14%; in assay [3], 1.69%.

Consider `COc1cc(Nc2ccnc3ccc(C(C)(C)C)cc23)cc(OC)c1OC`, for which the results for the inhibition in assay [1], in assay [2] and in assay [3] were 0.32%, 0.17% and 1.66%, respectively.

Regarding `CC(C)CNc1c2c(nc3cnn(-c4c5c(nc6cn[nH]c46)CCCC5)c13)CCCC2`, the inhibition is -3.17% in assay [1], -1.12% in assay [2] and -2.14% in assay [3].

Consider `CC(C)NCc1cccc(-c2ccc(-c3nc4ccccc4[nH]3)cc2)c1`, for which the inhibition was 3.1% in assay [1], 2.97% in assay [2] and 0.41% in assay [3].

As for `Cc1cc(OCCCN2CCC(NC(=O)c3ccc(Br)cc3)C2)c2ccccc2n1` (stereo not drawn), the inhibition in assay [1] turned out to be 24.3%; in assay [2] it was 19.2%; in assay [3] it was 13.4%.

Consider `CS(=O)(=O)NCCCNCc1cccc(-c2ccc(-c3nc4ccccc4[nH]3)s2)c1`, for which the values for the inhibition in assay [1], in assay [2] and in assay [3] were 12.1%, 11.8% and 11%, respectively.

For the compound `Cc1nc(Nc2ccc(C)c(Cl)c2)c2c(C)noc2n1`, the inhibition in assay [1] stood at 5.28%; in assay [2], 4.91%; in assay [3] it was 4.71%.

As for `CC(Oc1ccc(Cl)cc1Cl)c1nc(-c2ccc(NC(=O)c3ccco3)cc2)no1` (stereo not drawn), the results for the inhibition in assay [1], in assay [2] and in assay [3] were 2.46%, 1.87% and -0.2%, respectively.

`Cc1cc(N[C@@H](Cc2ccccc2)C(=O)NCCc2ccccc2)nc(NCc2ccccc2C)n1`: the inhibition was 2.31% in assay [1], 2.04% in assay [2] and -0.14% in assay [3].

`C=CCn1c(Sc2ccc(C#N)c([N+](=O)[O-])c2)nnc1-c1cccc(Cl)c1`: the inhibition in assay [1] was -1.46%; in assay [2], -0.51%; in assay [3], -1.95%.

As for `Oc1cc(Nc2ccnc3cc(I)ccc23)ccc1F`, the inhibition in assay [1] was 1.98%; in assay [2], -0.07%; in assay [3], 0.37%.

With `COc1ccc2[nH]c(C)cc(=NN=Cc3cc(OC)c(OC)cc3OC)c2c1`, the inhibition in assay [1] was 5.42%; in assay [2], 5.13%; in assay [3], 6.18%.

`O=C(Nc1cccc(CN2CCCN(Cc3cccnc3)CC2)c1)c1cc2ccccc2s1`: the results for the inhibition in assay [1], in assay [2] and in assay [3] were 4.38%, 4.77% and -1.53%, respectively.
